Laboratory results taken from PubChem BioAssay (EPA / NIEHS).
Results filed as inconclusive are left out. Activity calls are given as the source filed them. The calls were made as follows, unless noted: active = hit-call score of the fitted dose curve at least 0.9, where 1 is the maximum; inactive = score below 0.9.

Experiments:
[1] = target: Paired box protein Pax-6 (Homo sapiens) (UniProt P26367); assay: ATG_Pax6_CIS: Attagene CIS-FACTORIAL HepG2 Assay for human Paired Box 6 (PAX6) (AID 2282956); conditions: HepG2 CIS-FACTORIAL PAX6 reporter transcription, RNA readout; actives raise or lower the signal
Paired box protein Pax-6 (Homo sapiens), sequence (P26367 whole entry, looked up): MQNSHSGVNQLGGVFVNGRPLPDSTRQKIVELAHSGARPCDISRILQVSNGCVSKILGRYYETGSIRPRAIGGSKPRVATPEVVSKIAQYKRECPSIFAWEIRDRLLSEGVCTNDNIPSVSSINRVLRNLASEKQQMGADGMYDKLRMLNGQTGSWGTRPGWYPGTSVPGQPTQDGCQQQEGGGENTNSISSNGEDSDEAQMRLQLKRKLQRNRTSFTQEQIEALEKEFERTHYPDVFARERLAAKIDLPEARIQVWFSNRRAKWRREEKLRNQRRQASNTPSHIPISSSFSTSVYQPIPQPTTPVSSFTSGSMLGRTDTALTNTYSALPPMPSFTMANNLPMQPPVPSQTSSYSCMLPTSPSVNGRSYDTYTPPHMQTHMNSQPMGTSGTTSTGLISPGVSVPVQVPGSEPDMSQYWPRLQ
Method in brief: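 Multiplexed cis-reporter HepG2 system; 24 h treatment; reporter mRNA read by RT-PCR/CE fluorescence; bidirectional fit vs DMSO.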

[2] = ATG_PXRE_CIS: Attagene CIS-FACTORIAL HepG2 Assay for human Pregnane X Receptor Element (PXRE) (AID 2282957); conditions: HepG2 Attagene CIS-FACTORIAL PXRE reporter, mRNA; actives raise or lower the signal
Method in brief: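 Cis-element reporter mRNA in human hepatoma HepG2 cells is measured 24 h post-dosing by RT-PCR, primer-extension labeling and capillary electrophoresis; gain or loss of signal is fitted relative to DMSO.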

[3] = ATG_PPRE_CIS: Attagene CIS-FACTORIAL HepG2 Assay for human Peroxisome Proliferator-activated Response Element (PPRE) (AID 2282958); conditions: HepG2 PPRE cis-element reporter, Attagene transcription factor profiling; actives raise or lower the signal
Method in brief: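 Read-out: fluorescent reporter mRNA fragments resolved by capillary electrophoresis after RT-PCR. HepG2 cells carried transiently transfected PPRE-driven cis reporter constructs and were dosed for 24 h; gain or loss of signal fitted relative to DMSO.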

[4] = ATG_RORE_CIS: Attagene CIS-FACTORIAL HepG2 Assay for human RAR-related Orphan Receptor Element (RORE) (AID 2282959); conditions: HepG2 Attagene cis-factorial RORE reporter, mRNA; actives raise or lower the signal
Method in brief: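 Readout: fluorescent reporter mRNA by RT-PCR plus capillary electrophoresis, 24 h after dosing transfected HepG2 cells. Endogenous transcription factor activity on a cis promoter element is measured. Gain or loss of signal fitted against DMSO.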

[5] = ATG_Sox_CIS: Attagene CIS-FACTORIAL HepG2 Assay for human SRY-box transcription factor (SOX) (AID 2282960); conditions: HepG2 Attagene cis-factorial SOX reporter, mRNA; actives raise or lower the signal
Method in brief: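 Read-out: fluorescent RT-PCR products of SOX1-linked reporter transcripts resolved by capillary electrophoresis, fitted bidirectionally against DMSO. Transiently transfected HepG2 cells, 24 h after chemical exposure, endogenous transcription factor activity.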

[6] = target: Transcription factor Sp1 (Homo sapiens) (UniProt P08047); assay: ATG_Sp1_CIS: Attagene CIS-FACTORIAL HepG2 Assay for human Specificity Protein 1 (Sp1) (AID 2282961); conditions: HepG2 Sp1 cis-reporter transcription, actives raise or lower the signal
Transcription factor Sp1 (Homo sapiens), sequence (P08047 whole entry, looked up): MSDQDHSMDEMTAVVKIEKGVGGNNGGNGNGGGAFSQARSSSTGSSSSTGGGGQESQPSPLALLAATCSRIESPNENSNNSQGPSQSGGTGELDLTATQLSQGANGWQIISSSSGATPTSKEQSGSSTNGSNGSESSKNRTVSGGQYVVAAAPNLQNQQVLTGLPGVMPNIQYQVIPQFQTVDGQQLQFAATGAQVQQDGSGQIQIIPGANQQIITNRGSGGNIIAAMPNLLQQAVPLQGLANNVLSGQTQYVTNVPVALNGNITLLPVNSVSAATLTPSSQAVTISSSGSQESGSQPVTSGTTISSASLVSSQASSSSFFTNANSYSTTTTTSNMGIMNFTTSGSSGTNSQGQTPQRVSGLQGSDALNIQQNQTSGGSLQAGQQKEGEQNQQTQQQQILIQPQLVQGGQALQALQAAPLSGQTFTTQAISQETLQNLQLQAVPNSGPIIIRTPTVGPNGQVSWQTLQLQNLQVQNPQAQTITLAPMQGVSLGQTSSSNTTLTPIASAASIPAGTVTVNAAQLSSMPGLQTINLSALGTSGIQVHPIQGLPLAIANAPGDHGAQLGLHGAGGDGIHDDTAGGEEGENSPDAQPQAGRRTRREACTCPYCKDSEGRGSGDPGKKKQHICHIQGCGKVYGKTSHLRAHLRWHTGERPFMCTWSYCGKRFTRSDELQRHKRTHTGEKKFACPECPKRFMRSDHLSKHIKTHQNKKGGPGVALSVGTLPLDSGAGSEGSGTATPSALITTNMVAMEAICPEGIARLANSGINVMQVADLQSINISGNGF
Method in brief: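 Read-out: fluorescence of 6-FAM-labeled, HpaI-digested RT-PCR products separated by capillary electrophoresis. HepG2 cells carried transfected cis-element reporter units and were exposed to chemicals for 24 h; gain or loss of signal fitted relative to DMSO.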

[7] = ATG_SREBP_CIS: Attagene CIS-FACTORIAL HepG2 Assay for human Sterol Regulatory Element Binding (SREBP) (AID 2282962); conditions: HepG2 Attagene cis-factorial SREBP reporter, mRNA; actives raise or lower the signal
Method in brief: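 mRNA induction of transfected cis-promoter reporters in HepG2 cells, 24 h post-dose. Detection: RT-PCR with 6-FAM-labelled products, HpaI digest, capillary electrophoresis. DMSO served as negative control and baseline.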

[8] = target: Signal transducer and activator of transcription 3 (Homo sapiens) (UniProt P40763); assay: ATG_STAT3_CIS: Attagene CIS-FACTORIAL HepG2 Assay for human Signal Transducer and Activator of Transcription 3 (STAT3) (AID 2282963); conditions: HepG2, Attagene cis-factorial STAT3 reporter transcription; actives raise or lower the signal
Signal transducer and activator of transcription 3 (Homo sapiens), sequence (P40763 whole entry, looked up): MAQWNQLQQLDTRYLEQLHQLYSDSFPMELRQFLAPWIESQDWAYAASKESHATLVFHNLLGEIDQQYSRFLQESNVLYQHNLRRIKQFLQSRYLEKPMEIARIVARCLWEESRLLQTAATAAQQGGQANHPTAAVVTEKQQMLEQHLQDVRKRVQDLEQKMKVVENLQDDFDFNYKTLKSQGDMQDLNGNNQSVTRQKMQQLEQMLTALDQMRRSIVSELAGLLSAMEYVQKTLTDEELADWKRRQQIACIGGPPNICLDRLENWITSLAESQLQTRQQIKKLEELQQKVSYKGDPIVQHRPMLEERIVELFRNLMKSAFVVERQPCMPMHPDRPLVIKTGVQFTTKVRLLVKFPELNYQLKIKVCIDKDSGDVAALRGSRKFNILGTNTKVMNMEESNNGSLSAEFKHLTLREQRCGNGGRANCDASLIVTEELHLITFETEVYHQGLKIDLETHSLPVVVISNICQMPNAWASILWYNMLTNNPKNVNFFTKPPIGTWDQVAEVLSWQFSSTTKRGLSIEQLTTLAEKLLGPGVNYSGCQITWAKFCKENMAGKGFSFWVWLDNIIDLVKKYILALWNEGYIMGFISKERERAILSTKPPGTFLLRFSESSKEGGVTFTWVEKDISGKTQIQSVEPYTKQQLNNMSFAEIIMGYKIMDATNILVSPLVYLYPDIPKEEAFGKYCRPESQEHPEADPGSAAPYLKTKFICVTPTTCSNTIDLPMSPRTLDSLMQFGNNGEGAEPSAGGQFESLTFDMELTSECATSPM
Method in brief: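 After a 24 h compound incubation, total RNA from MRTU-transfected HepG2 cells was converted to cDNA and reporter sequences PCR-amplified, labelled and profiled by capillary electrophoresis. Gain and loss of signal were referenced to DMSO.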

[9] = ATG_TA_CIS: Attagene CIS-FACTORIAL HepG2 Assay for human TA Basal Promoter (AID 2282964); conditions: HepG2 Attagene CIS-factorial TA basal promoter reporter; actives raise or lower the signal
Method in brief: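 Transient MRTU transfection of HepG2 preceded 24 h compound exposure. Reporter mRNA levels were then read by RT-PCR with capillary electrophoresis, and this background-control endpoint was fitted bidirectionally to DMSO.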

[10] = ATG_TCF_b_cat_CIS: Attagene CIS-FACTORIAL HepG2 Assay for human T-Cell-Factor with beta-catenin (TCF/b-cat) (AID 2282965); conditions: HepG2 TCF/beta-catenin cis-reporter transcription, actives raise or lower the signal
Method in brief: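 Endogenous transcription factor activity is captured through cis-promoter reporter constructs transiently introduced into human HepG2 liver cells. Induced reporter mRNA is measured after 24 h and fitted bidirectionally relative to DMSO.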

[11] = ATG_TAL_CIS: Attagene CIS-FACTORIAL HepG2 Assay for human TAL Basal Promoter (AID 2282966); conditions: HepG2 Attagene cis-factorial TAL promoter reporter; actives raise or lower the signal;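 also: background control endpoint measuring basal TAL promoter reporter mRNA not a specific factor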
Method in brief: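 In this cell-based multiplex, HepG2 liver cells bearing cis-promoter reporter constructs are dosed for 24 hours. Total RNA is reverse-transcribed and amplified, labelled fragments are sized by capillary electrophoresis, and signal changes are fitted bidirectionally versus DMSO.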

[12] = ATG_TGFb_CIS: Attagene CIS-FACTORIAL HepG2 Assay for human Transforming Growth Factor (TGF) (AID 2282967); conditions: HepG2 Attagene CIS TGFb reporter, mRNA transcription; actives raise or lower the signal
Method in brief: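 After a 24-hour incubation with compound, transfected HepG2 cells were lysed for RNA; reporter cDNA was amplified, fluorescently end-labeled and separated by CE. DMSO served as baseline for bidirectional fits.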

[13] = target: X-box-binding protein 1 (Homo sapiens) (UniProt P17861); assay: ATG_Xbp1_CIS: Attagene CIS-FACTORIAL HepG2 Assay for human X-box Binding Protein 1 (XBP1) (AID 2282972); conditions: HepG2 XBP1 cis-element reporter, Attagene multiplex; actives raise or lower the signal
X-box-binding protein 1 (Homo sapiens), sequence (P17861 whole entry, looked up, the tested form may be a part): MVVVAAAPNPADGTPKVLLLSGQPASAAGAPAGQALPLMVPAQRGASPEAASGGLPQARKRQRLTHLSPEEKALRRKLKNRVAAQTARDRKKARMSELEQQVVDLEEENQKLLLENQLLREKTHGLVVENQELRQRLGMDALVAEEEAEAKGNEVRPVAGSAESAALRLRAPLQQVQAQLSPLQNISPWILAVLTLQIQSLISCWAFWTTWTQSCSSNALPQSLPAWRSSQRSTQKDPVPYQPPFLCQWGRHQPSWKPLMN
Method in brief: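 Fluorescence-labelled cDNA fragments from reporter transcripts, separated by capillary electrophoresis, give the signal. Source: HepG2 cells transfected with promoter-driven reporter units, harvested 24 h post-dose. DMSO served as reference for bidirectional curve fitting.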

[14] = target: Estrogen-related receptor gamma (Homo sapiens) (UniProt P62508); assay: ATG_ERRg_TRANS: Attagene TRANS-FACTORIAL HepG2 Assay for human Estrogen-Related Receptor gamma (ERRg) (AID 2282977; active = hit-call score of the fitted dose curve at least 0.9, where 1 is the maximum;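 also: hits increase reporter signal over DMSO so potencies reflect activators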); conditions: HepG2 Attagene TRANS reporter, ERRg transactivation
Estrogen-related receptor gamma (Homo sapiens), sequence (P62508 whole entry, looked up, the tested form may be a part): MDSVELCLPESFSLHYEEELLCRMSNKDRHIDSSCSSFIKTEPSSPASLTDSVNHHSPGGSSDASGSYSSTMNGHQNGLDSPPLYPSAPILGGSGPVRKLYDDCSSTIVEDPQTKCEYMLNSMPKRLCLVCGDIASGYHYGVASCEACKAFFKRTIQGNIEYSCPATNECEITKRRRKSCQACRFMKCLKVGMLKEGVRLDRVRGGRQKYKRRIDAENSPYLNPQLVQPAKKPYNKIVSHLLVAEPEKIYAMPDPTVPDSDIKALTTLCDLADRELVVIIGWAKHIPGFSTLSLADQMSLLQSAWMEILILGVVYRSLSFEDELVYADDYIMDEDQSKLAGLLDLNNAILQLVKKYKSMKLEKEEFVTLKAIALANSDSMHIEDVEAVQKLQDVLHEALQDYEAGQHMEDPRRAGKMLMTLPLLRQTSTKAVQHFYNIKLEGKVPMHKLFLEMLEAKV
Method in brief: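 HepG2 cells transiently transfected with multiplexed GAL4-UAS reporter units and chimeric NR-Gal4 constructs were exposed to test chemicals for 24 h. Reporter mRNA was measured by RT-PCR, 6-FAM primer extension, HpaI digestion and capillary electrophoresis; gain-of-signal versus DMSO.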

[15] = ATG_VDRE_CIS: Attagene CIS-FACTORIAL HepG2 Assay for human Vitamin D Receptor Element (VDRE) (AID 2282968); conditions: HepG2 VDRE cis-reporter transcription, actives raise or lower the signal
Method in brief: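 In transiently transfected HepG2 liver cells, gain or loss of reporter mRNA after 24 h exposure is scored relative to DMSO, using fluorescence detection by capillary electrophoresis of RT-PCR products.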

[16] = target: Nuclear receptor subfamily 1 group I member 3 (Homo sapiens) (UniProt Q14994); assay: ATG_CAR_TRANS: Attagene TRANS-FACTORIAL HepG2 Assay for human Constitutive Androstane Receptor (CAR) (AID 2282969; active = hit-call score of the fitted dose curve at least 0.9, where 1 is the maximum;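 also: activators raise reporter mRNA above DMSO so AC50 marks induction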); conditions: HepG2 Attagene TRANS-FACTORIAL CAR reporter
Nuclear receptor subfamily 1 group I member 3 (Homo sapiens), sequence (Q14994 whole entry, looked up, the tested form may be a part): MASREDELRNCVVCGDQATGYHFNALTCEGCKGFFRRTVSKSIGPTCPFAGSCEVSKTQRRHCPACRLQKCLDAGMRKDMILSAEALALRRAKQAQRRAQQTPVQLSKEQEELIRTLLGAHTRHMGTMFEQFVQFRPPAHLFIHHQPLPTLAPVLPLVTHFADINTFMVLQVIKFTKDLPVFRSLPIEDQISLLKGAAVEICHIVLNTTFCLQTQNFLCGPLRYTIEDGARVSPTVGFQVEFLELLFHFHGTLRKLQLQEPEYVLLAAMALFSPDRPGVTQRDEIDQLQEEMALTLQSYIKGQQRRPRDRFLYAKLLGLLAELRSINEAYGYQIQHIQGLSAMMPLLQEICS
Method in brief: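 Readout is reporter mRNA induction, quantified by fluorescent primer extension and capillary electrophoresis after RT-PCR. Cells were HepG2 transiently carrying chimeric NR-Gal4 constructs with GAL4-UAS reporters, treated for 24 h; activity scored upward from DMSO.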

[17] = ATG_M_19_TRANS: Attagene TRANS-FACTORIAL HepG2 Assay for M19 Transcription Factor (Internal Marker) (AID 2282974; active = hit-call score of the fitted dose curve at least 0.9, where 1 is the maximum); conditions: HepG2 Attagene TRANS-FACTORIAL M19 internal marker reporter
Method in brief: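 24 h chemical exposure of transiently transfected HepG2 (MRTU library). RNA → oligo(dT) RT → PCR → 6-FAM labelling → HpaI cut → CE fluorescence. Positive-direction fit vs DMSO baseline; background internal-marker readout.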

[18] = target: Steroid hormone receptor ERR1 (Homo sapiens) (UniProt P11474); assay: ATG_ERRa_TRANS: Attagene TRANS-FACTORIAL HepG2 Assay for human Estrogen-Related Receptor alpha (ERRa) (AID 2282971; active = hit-call score of the fitted dose curve at least 0.9, where 1 is the maximum); conditions: HepG2 Attagene TRANS reporter, ERRa transactivation
Steroid hormone receptor ERR1 (Homo sapiens), sequence (P11474 whole entry, looked up, the tested form may be a part): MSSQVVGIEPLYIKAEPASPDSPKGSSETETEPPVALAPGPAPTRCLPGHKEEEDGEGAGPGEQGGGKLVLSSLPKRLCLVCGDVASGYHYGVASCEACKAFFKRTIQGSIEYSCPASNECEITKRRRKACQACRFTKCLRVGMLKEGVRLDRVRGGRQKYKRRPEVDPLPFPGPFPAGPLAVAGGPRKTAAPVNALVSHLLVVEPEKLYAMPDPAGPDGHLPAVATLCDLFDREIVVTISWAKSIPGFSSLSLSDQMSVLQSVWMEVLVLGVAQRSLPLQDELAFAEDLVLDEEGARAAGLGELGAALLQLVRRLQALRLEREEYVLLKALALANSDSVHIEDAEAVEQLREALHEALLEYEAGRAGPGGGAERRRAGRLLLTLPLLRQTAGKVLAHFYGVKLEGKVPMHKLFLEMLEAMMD
Method in brief: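 Transfected HepG2, 24 h dosing, ERRa-Gal4 chimera driving GAL4-UAS reporter. Readout: reporter mRNA via RT-PCR plus capillary electrophoresis (fluorescence). Positive direction vs DMSO control.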

[19] = target: Estrogen receptor (Homo sapiens) (UniProt P03372); assay: ATG_ERa_TRANS: Attagene TRANS-FACTORIAL HepG2 Assay for human Estrogen Receptor alpha (ERa) (AID 2282970; active = hit-call score of the fitted dose curve at least 0.9, where 1 is the maximum); conditions: HepG2 Attagene TRANS ERa GAL4 reporter, mRNA
Estrogen receptor (Homo sapiens), sequence (P03372 whole entry, looked up, the tested form may be a part): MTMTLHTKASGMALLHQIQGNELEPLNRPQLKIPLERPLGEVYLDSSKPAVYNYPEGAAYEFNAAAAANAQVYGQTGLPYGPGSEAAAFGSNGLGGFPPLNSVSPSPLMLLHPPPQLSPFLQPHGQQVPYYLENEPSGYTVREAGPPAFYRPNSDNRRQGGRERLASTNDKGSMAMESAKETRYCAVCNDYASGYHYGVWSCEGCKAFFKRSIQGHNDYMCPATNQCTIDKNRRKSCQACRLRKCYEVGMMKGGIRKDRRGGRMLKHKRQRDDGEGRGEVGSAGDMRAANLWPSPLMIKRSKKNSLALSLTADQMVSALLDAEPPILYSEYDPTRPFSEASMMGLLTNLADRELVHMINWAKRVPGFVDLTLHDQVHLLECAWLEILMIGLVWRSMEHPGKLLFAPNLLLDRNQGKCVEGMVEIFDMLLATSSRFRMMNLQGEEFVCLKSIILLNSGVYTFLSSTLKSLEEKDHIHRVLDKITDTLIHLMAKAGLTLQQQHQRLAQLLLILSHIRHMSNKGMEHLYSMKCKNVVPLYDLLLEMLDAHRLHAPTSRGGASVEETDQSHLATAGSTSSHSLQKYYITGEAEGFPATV
Method in brief: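 After 24 h of compound treatment, RNA from HepG2 cells bearing transfected GAL4-UAS reporter constructs is converted to cDNA, amplified and fluorescently labelled. Capillary electrophoresis resolves the ERa-linked reporter; DMSO serves as negative control.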

[20] = ATG_GAL4_TRANS: Attagene TRANS-FACTORIAL HepG2 Assay for GAL4 (Internal Marker) (AID 2282976; active = hit-call score of the fitted dose curve at least 0.9, where 1 is the maximum); conditions: HepG2 Attagene TRANS GAL4 internal marker reporter
Method in brief: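 RT-PCR/capillary electrophoresis readout of reporter mRNA. HepG2, transient MRTU transfection (GAL4-UAS reporters), 24 h compound exposure. Background-control endpoint, positive direction vs DMSO baseline.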

Measured: AC50

COC=O
not listed: [15] | [16] | [17] | [18] | [19] | [20]
inactive: all other assays above

O=C(OCC1CCC2OC2C1)C1CCC2OC2C1 (stereo not drawn)
not listed: [12] | [14] | [17] | [18] | [19] | [20]
inactive: all other assays above

CC(=O)OCC(C)OC(C)=O (stereo not drawn)
not listed: [14] | [16] | [18] | [19] | [20]
inactive: all other assays above

[Cl][Nd]([Cl])[Cl]
not listed: [14] | [16] | [19] | [20]
inactive: all other assays above

O=S(=O)(Oc1ccc(Cl)cc1Cl)c1ccccc1
active: [2] 2.2 µM | [15] 6.51 µM | [19] 5.33 µM
not listed: [12] | [17] | [18] | [20]
inactive: all other assays above

O=S(=O)(O)CC(O)CCl (stereo not drawn)
not listed: [14] | [16] | [17] | [18] | [19]
inactive: all other assays above

CCOC(=O)CC
not listed: [12] | [14] | [17] | [18] | [20]
inactive: all other assays above

CC(C)(C)c1n[nH]c(=O)n(N)c1=O
not listed: [16] | [18] | [19]
inactive: all other assays above

Cn1c([N+](=O)[O-])cnc1COC(N)=O
not listed: [10] | [16] | [19] | [20]
inactive: all other assays above
